Measurements as given in PubChem BioAssay (NCATS).
Results filed as inconclusive are left out. Calls of active or inactive are those of the source. Calls come from the whole dose curve; as a rule, active = well fitted curve in the direction sought with a large enough effect; inconclusive = small, poorly fitted or top-dose-only effect, or another doubt; inactive = no such curve, though single readings can be large; an effect the other way counts as inactive or inconclusive.

Assays:
[1] = Quantitative High-Throughput drug screen in 47 multiple myeloma cell lines against the NCATS MIPE library collection: ARD_JJKsccE7 cell viability assay (AID 1918929)
Procedure, shortened: (§1)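 Primary qHTS used for cherry-picking: cells at 500/well, library compounds for 48 h (37C, 5% CO2), luminescent ATP assay.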

[2] = Quantitative High-Throughput drug screen in 47 multiple myeloma cell lines against the NCATS MIPE library collection: KMM1_JCRB cell viability assay (AID 1918960); note: nearly all actives have a fitted effect of over 30% in size
Procedure, shortened: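 Viability screen: myeloma cells (500/well) incubated 48 h at 37 °C, humidified 5% CO2, with pinned library compounds; CellTiter-Glo added, luminescence read; DMSO wells set 100%, medium-only wells 0%.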

[3] = Quantitative High-Throughput drug screen in 47 multiple myeloma cell lines against the NCATS MIPE library collection: Karpas417_ECACC cell viability assay (AID 1918961); conditions: Karpas417 myeloma viability, CellTiter-Glo ATP luminescence, 48 h; viability (% of DMSO): at 45.8 µM (top of the series)
Procedure, shortened: (§2)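 CellTiter-Glo ATP luminescence gave viability after 48 h compound treatment at 37C of 500 multiple myeloma cells per well. Normalisation used DMSO-only wells as 100% and media-only wells as 0% viability; primary qHTS of approved and investigational drugs.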

[4] = Quantitative High-Throughput drug screen in 47 multiple myeloma cell lines against the NCATS MIPE library collection: JIM3_ECACC cell viability assay (AID 1918963; note: nearly all actives have a fitted effect of over 35% in size)
Procedure, shortened: (§3)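 Myeloma cells (500 per well) were exposed to MIPE 4.0 compounds by pin transfer and incubated 48 hours at 37C, 5% CO2. Viability was read as ATP by CellTiter-Glo luminescence, normalised to DMSO (100%) and media-only (0%) wells.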

[5] = Quantitative High-Throughput drug screen in 47 multiple myeloma cell lines against the NCATS MIPE library collection: JIM1_ECACC cell viability assay (AID 1918964)
Procedure, shortened: as §1

[6] = Quantitative High-Throughput drug screen in 47 multiple myeloma cell lines against the NCATS MIPE library collection: INA6_PLB cell viability assay (AID 1918965; note: nearly all actives have a fitted effect of over 55% in size)
Procedure, shortened: as §2

[7] = Quantitative High-Throughput drug screen in 47 multiple myeloma cell lines against the NCATS MIPE library collection: JJN3_DSMZ cell viability assay (AID 1918966; note: nearly all actives have a fitted effect of over 50% in size)
Procedure, shortened: as §1

[8] = Quantitative High-Throughput drug screen in 47 multiple myeloma cell lines against the NCATS MIPE library collection: H1112_PLB cell viability assay (AID 1918967; note: nearly all actives have a fitted effect of over 30% in size)
Procedure, shortened: as §1

[9] = Quantitative High-Throughput drug screen in 47 multiple myeloma cell lines against the NCATS MIPE library collection: Karpas25_ECACC cell viability assay (AID 1918968; note: nearly all actives have a fitted effect of over 35% in size)
Procedure, shortened: as §1

[10] = Quantitative High-Throughput drug screen in 47 multiple myeloma cell lines against the NCATS MIPE library collection: KMS12BM_JCRB cell viability assay (AID 1918971); note: nearly all actives have a fitted effect of over 35% in size
Procedure, shortened: (§4)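 Luminescent ATP measurement with CellTiter-Glo gives viability, scaled between DMSO-only wells (100%) and media-only wells (0%). Cells, 500 per well, faced library compounds for 48 hours at 37C.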

[11] = Quantitative High-Throughput drug screen in 47 multiple myeloma cell lines against the NCATS MIPE library collection: KMS12PE_JCRB cell viability assay (AID 1918972); note: nearly all actives have a fitted effect of over 30% in size
Procedure, shortened: as §2

[12] = Quantitative High-Throughput drug screen in 47 multiple myeloma cell lines against the NCATS MIPE library collection: KMS20_JCRB cell viability assay (AID 1918973); note: nearly all actives have a fitted effect of over 45% in size
Procedure, shortened: as §1

[13] = Quantitative High-Throughput drug screen in 47 multiple myeloma cell lines against the NCATS MIPE library collection: KMS26_JCRB cell viability assay (AID 1918975); note: nearly all actives have a fitted effect of over 45% in size
Procedure, shortened: as §4

[14] = Quantitative High-Throughput drug screen in 47 multiple myeloma cell lines against the NCATS MIPE library collection: MMM1_PLB cell viability assay (AID 1918976); note: nearly all actives have a fitted effect of over 35% in size
Procedure, shortened: (§5)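 ATP-based CellTiter-Glo luminescence after 48 h drug exposure (37 °C, 5% CO2) of 500 myeloma cells per well. DMSO-only wells set 100% viability, media-only wells 0%; MIPE 4.0 library added by pin tool.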

[15] = Quantitative High-Throughput drug screen in 47 multiple myeloma cell lines against the NCATS MIPE library collection: MOLP8_DSMZ cell viability assay (AID 1918977); note: nearly all actives have a fitted effect of over 45% in size
Procedure, shortened: as §5

[16] = Quantitative High-Throughput drug screen in 47 multiple myeloma cell lines against the NCATS MIPE library collection: NCIH929_DSMZ cell viability assay (AID 1918978); note: nearly all actives have a fitted effect of over 35% in size
Procedure, shortened: as §5

[17] = Quantitative High-Throughput drug screen in 47 multiple myeloma cell lines against the NCATS MIPE library collection: KMS27_JCRB cell viability assay (AID 1918970); conditions: KMS27 myeloma cells, CellTiter-Glo ATP viability, 48 h; viability (% of DMSO): at 45.8 µM (top of the series); note: nearly all actives have a fitted effect of over 30% in size
Procedure, shortened: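 CellTiter-Glo luminescence after 48 h drug exposure at 37 °C; 500 cells/well, 1536-well format, pin-tool compound addition; DMSO = 100%, media-only = 0% viability.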

[18] = Quantitative High-Throughput drug screen in 47 multiple myeloma cell lines against the NCATS MIPE library collection: KMS21BM_JCRB cell viability assay (AID 1918974); conditions: ATP luminescence, 48 h; viability: at 45.8 µM (top of the series)
Procedure, shortened: as §1

[19] = Quantitative High-Throughput drug screen in 47 multiple myeloma cell lines against the NCATS MIPE library collection: KHM11_PLB cell viability assay (AID 1918962); note: nearly all actives have a fitted effect of over 35% in size
Procedure, shortened: as §3
Potency is the fitted concentration of half-maximal effect.

SMILES	Potency [1]	Potency [2]	viability (% of DMSO) [3]	Potency [4]	Potency [5]	Potency [6]	Potency [7]	Potency [8]	Potency [9]	Potency [10]	Potency [11]	Potency [12]	Potency [13]	Potency [14]	Potency [15]	Potency [16]	Potency [3]	Potency [17]	Potency [18]	Potency [19]
Cc1cnc(NC(=O)Nc2cc(Br)c(C)cc2OC[C@@H]2CNCCO2)cn1	1180 nM (active)	743 nM (active)	73.4% (active)	935 nM (active)	1050 nM (active)	469 nM (active)	18700 nM (active)	5900 nM (active)	16600 nM (active)	9350 nM (active)	833 nM (active)	5260 nM (active)	16600 nM (active)	18700 nM (active)	4690 nM (active)	7430 nM (active)	–	–	–	–
COc1cccc2c1C(=O)c1c(O)c3c(c(O)c1C2=O)C[C@@](O)(C(=O)CO)C[C@@H]3O[C@H]1C[C@H](N)[C@H](OC2CCCCO2)[C@H](C)O1 (some centres undefined)	inactive	inactive	–	3720 nM (active)	–	–	1870 nM (active)	1480 nM (active)	1050 nM (active)	2090 nM (active)	inactive	–	2960 nM (active)	1180 nM (active)	1180 nM (active)	935 nM (active)	inactive	inactive	–	–
COc1cc(OC)c(C=CS(=O)(=O)Cc2ccc(OC)c(NCC(=O)O)c2)c(OC)c1	74.3 nM (active)	74.3 nM (active)	–	209 nM (active)	37.2 nM (active)	–	1050 nM (active)	418 nM (active)	332 nM (active)	418 nM (active)	105 nM (active)	1180 nM (active)	1320 nM (active)	743 nM (active)	2090 nM (active)	2640 nM (active)	1180 nM (active)	74.3 nM (active)	83.3 nM (active)	–
C=CC(=O)N1CCc2ccc(-n3c(=O)ccc4cnc5ccc(-c6cnn(C)c6)cc5c43)cc21	833 nM (active)	833 nM (active)	–	2960 nM (active)	1870 nM (active)	235 nM (active)	1050 nM (active)	1050 nM (active)	590 nM (active)	4690 nM (active)	2960 nM (active)	833 nM (active)	1320 nM (active)	1870 nM (active)	590 nM (active)	1660 nM (active)	935 nM (active)	–	–	–
CC(=O)O[C@@]12CO[C@H]1C[C@H](O)[C@@]1(C)C(=O)[C@H](O)C3=C(C)[C@@H](OC(=O)C(O)[C@@H](NC(=O)OC(C)(C)C)c4ccccc4)C[C@@](O)([C@@H](OC(=O)c4ccccc4)[C@@H]21)C3(C)C (some centres undefined)	inactive	inactive	–	inactive	inactive	–	inactive	inactive	inactive	inactive	–	–	–	–	–	inactive	–	inactive	–	inactive
CCOc1cc2ncc(C#N)c(Nc3ccc(OCc4ccccn4)c(Cl)c3)c2cc1NC(=O)C=CCN(C)C	662 nM (active)	935 nM (active)	–	–	418 nM (active)	264 nM (active)	5900 nM (active)	–	662 nM (active)	5260 nM (active)	264 nM (active)	–	18700 nM (active)	–	–	833 nM (active)	–	264 nM (active)	–	935 nM (active)
NC(=O)Nc1sc(-c2ccc(F)cc2)cc1C(N)=O	296 nM (active)	209 nM (active)	–	4690 nM (active)	74.3 nM (active)	332 nM (active)	418 nM (active)	–	418 nM (active)	4180 nM (active)	935 nM (active)	1660 nM (active)	2960 nM (active)	3320 nM (active)	13200 nM (active)	20.9 nM (active)	74.3 nM (active)	–	–	–
C#Cc1cccc(Nc2ncnc3cc(OCCOC)c(OCCO)cc23)c1	418 nM (active)	4690 nM (active)	–	1870 nM (active)	264 nM (active)	1320 nM (active)	–	1870 nM (active)	1180 nM (active)	–	1480 nM (active)	–	–	–	–	–	526 nM (active)	18.7 nM (active)	132 nM (active)	–
OCc1ccccc1O[C@@H]1O[C@H](CO)[C@H](O)[C@H](O)[C@H]1O	inactive	inactive	–	inactive	inactive	13200 nM (active)	–	–	inactive	–	inactive	–	inactive	–	–	11800 nM (active)	–	inactive	–	inactive
O=C1c2cccc(O)c2C(=O)c2c(O)cc(CO)cc21	inactive	inactive	–	inactive	inactive	–	–	inactive	–	–	inactive	inactive	inactive	–	–	inactive	–	inactive	–	inactive
C[C@H](NC(=O)Cc1cc(F)cc(F)c1)C(=O)N[C@H](C(=O)OC(C)(C)C)c1ccccc1	inactive	inactive	–	–	–	–	–	inactive	inactive	4690 nM (active)	inactive	–	inactive	–	–	inactive	–	inactive	–	inactive
O=C(O)CCCCC(CCSCc1ccccc1)SCc1ccccc1 (centres undefined)	18700 nM (active)	13200 nM (active)	–	inactive	–	–	–	–	–	inactive	16600 nM (active)	–	inactive	–	inactive	inactive	–	13200 nM (active)	–	inactive
